Records with an inconclusive call do not appear. Where a call stands in place of a potency, no number is given. Calls of active or inactive are those of the source. Calls follow the shape of the dose curve; as a rule, active = well fitted curve in the direction sought with a large enough effect; inconclusive = small, poorly fitted or top-dose-only effect, or another doubt; inactive = no such curve, though single readings can be large; an effect the other way counts as inactive or inconclusive.

DNA polymerase III PolC-type (Bacillus subtilis (strain 168)), sequence (P13267 whole entry, looked up): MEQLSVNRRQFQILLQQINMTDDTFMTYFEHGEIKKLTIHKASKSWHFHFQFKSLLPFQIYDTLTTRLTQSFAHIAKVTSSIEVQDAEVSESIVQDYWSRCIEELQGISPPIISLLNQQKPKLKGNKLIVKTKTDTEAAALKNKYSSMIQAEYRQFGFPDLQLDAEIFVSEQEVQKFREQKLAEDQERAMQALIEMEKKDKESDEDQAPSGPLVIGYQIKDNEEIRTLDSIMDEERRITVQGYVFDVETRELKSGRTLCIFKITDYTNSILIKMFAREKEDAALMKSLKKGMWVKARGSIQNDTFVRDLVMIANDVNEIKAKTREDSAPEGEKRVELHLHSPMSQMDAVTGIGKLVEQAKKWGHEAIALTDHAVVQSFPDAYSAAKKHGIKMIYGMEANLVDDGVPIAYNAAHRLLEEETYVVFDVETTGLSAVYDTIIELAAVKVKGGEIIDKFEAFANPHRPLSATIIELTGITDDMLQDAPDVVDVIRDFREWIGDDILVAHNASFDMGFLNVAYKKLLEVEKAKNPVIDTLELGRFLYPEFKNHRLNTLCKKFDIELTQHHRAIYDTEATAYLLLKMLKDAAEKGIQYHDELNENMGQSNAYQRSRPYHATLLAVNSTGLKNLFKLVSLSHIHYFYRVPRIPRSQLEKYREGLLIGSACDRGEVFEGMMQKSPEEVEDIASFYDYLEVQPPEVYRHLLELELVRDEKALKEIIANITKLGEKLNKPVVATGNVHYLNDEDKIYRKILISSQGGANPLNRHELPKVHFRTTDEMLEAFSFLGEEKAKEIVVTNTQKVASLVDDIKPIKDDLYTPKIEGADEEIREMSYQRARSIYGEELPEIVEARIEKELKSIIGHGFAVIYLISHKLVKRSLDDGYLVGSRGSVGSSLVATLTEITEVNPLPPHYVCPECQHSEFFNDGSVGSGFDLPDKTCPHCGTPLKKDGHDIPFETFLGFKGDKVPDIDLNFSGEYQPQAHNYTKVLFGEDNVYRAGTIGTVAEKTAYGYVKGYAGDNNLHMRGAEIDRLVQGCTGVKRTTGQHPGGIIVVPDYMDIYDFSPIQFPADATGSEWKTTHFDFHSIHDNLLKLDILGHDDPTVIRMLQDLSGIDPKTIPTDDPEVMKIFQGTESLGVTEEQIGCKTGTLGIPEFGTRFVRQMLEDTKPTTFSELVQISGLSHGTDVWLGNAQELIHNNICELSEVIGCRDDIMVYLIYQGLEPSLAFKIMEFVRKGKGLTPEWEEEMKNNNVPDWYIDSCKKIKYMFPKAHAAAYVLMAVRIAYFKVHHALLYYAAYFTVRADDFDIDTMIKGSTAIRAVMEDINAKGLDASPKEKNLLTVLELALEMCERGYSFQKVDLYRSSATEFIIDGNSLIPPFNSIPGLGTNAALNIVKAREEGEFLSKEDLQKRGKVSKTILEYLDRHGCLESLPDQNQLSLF

The target of one experiment is Ubiquitin carboxyl-terminal hydrolase 2 (Homo sapiens) (UniProt O75604). As to the kind of experiment: qHTS Validation Assay for Inhibitors of Ubiquitin-specific Protease USP2a Using CHOP2 as the Reporter (AID 463106). Also: potency is read from the fitted curve at half-maximal effect. Conditions: USP2a cleavage of CHOP2 reporter, enzymatic; series mostly up to 38.3 µM. Summed up: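 10nM USP2 core + cpd, 30min RT; add 25nM Ub-CHOP2/25nM substrate; 60min RT; FI 485/531nm. Buffer Tris pH 8.0, CaCl2, BME, CHAPS. Norm. to NEM = 100% inhibition; time-zero read flags fluorescent artifacts.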
Ubiquitin carboxyl-terminal hydrolase 2 (Homo sapiens), sequence (O75604 whole entry, looked up): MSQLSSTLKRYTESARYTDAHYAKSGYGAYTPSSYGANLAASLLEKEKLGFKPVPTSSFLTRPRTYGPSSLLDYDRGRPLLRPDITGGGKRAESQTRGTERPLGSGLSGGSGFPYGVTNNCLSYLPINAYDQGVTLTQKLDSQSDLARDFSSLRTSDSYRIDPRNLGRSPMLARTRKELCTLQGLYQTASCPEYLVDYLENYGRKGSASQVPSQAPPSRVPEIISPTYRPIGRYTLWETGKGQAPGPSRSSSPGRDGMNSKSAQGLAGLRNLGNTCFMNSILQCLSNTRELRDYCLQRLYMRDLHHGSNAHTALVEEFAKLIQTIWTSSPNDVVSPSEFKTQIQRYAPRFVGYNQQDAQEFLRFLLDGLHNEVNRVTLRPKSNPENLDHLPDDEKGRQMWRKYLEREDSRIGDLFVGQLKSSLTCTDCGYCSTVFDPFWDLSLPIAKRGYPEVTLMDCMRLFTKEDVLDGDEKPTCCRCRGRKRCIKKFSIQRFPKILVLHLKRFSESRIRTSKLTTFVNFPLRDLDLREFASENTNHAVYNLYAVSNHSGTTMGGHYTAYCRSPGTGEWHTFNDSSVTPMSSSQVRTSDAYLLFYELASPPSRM
For orientation: In qHTS, concentration-response curves come from the screen itself.
With `CNc1ncnc2c1ncn2[C@@H]1O[C@H](CO)[C@@H](O)[C@H]1O`, the Potency result was “inactive”.
Regarding `CCNC(=O)[C@H]1O[C@@H](n2cnc3c(N)nc(NCCc4ccc(CCC(=O)O)cc4)nc32)[C@H](O)[C@@H]1O`, the Potency entry is “inactive”.
`CSc1nc(N)c2ncn([C@@H]3O[C@H](COP(=O)(O)OP(=O)(O)OP(=O)(O)O)[C@@H](O)[C@H]3O)c2n1`: the Potency entry was “inactive”.
Same read-out and setting: the same measure for `Clc1ccc(N2CCN(Cc3cc4ccccn4n3)CC2)cc1`: “inactive”; for `C=CC(=O)c1ccc(CCCCCC)cc1`: “inactive”.
Same read-out and setting: under `OC[C@H]1O[C@@H](n2cnc3c(Nc4ccccc4)ncnc32)[C@H](O)[C@@H]1O` stands “inactive”.
With `NC(=S)c1ccc[n+]([C@@H]2O[C@@H](COP(=O)([O-])OP(=O)(O)OC[C@H]3O[C@@H](n4cnc5c(N)ncnc54)[C@H](OP(=O)(O)O)[C@@H]3O)C(O)C2O)c1` (stereo partly specified), the Potency result is “inactive”.
The same measure, in the same setting: under `COc1ccc2c(c1)CCC1C2CC[C@@]2(C)C1CC[C@@H]2NCCCCCCN1C(=O)CCC1=O` (stereo partly specified) stands “inactive”; under `Cc1nc2sccn2c(=O)c1CCN1CCC(=C(c2ccccc2)c2ccc(F)cc2)CC1`, “inactive”.
Same read-out and setting: the same measure for `CSc1ccccc1N1CCN(CCCCCC(=O)NC2CCCc3ccccc32)CC1` (stereo unspecified): “inactive”; for `NC[C@H]1O[C@@H](n2cnc3c(N)ncnc32)[C@H](O)[C@@H]1O`: “inactive”.
With `CCc1c(C(=O)NCCc2ccc(N3CCCCC3)cc2)[nH]c2ccc(Cl)cc12`, the Potency entry is “inactive”.
The same measure, in the same setting: the same measure for `N#C/C(=C\c1ccc(-c2cc(Cl)ccc2Cl)o1)C(=O)Nc1cccc2ncccc12`: “inactive”.
Same read-out and setting: the same measure for `CO/S(=N\S(=O)(=O)c1ccc(Cl)cc1)c1ccc([N+](=O)[O-])cc1` (stereo unspecified): “inactive”.
Still for that read-out and setting: the same measure for `OCC1O[C@H]([S-])[C@H](O)[C@@H](O)[C@@H]1O.[Au+]` (stereo partly specified): 18.5 µM (active); for `CO/N=C(\C(=O)N[C@@H]1C(=O)N2C(C(=O)O)=C(COC(C)=O)CS[C@H]12)c1csc(N)n1`: “inactive”; for `CCC1C(=O)OCC1Cc1cncn1C` (stereo unspecified): “inactive”.
On to `CCCCC#Cc1nc(NC)c2ncn([C@@H]3O[C@H](CO)[C@@H](O)[C@H]3O)c2n1`, for which the Potency result is “inactive”.
`COc1ccc(NC(=O)/C=C/c2ccc(Cl)cc2)cc1`: the Potency entry was “inactive”.
`NC(=S)NCCC[C@H](N)C(=O)O`: the Potency entry was “inactive”.
For the compound `Ic1ccc(N2CCN(Cc3c[nH]c4ncccc34)CC2)cc1`, the Potency entry is “inactive”.
On the same count and under the same terms, under `COc1cc(SC)ccc1C(=O)N1CCC(Cc2ccccc2)CC1` stands “inactive”; under `CNC(=O)[C@H]1O[C@@H](n2cnc3c(NCc4cccc(I)c4)ncnc32)[C@H](O)[C@@H]1O`, “inactive”.
Consider `O=C1/C(=C/c2ccsc2)CC/C1=C\c1cccs1`, for which the Potency entry was “inactive”.
Same read-out and setting: under `O=C1NC(=O)/C(=C/c2ccc3nccnc3c2)S1` stands “inactive”; under `Nc1ncnc2c1ncn2[C@@H]1O[C@H](COP(=O)(O)CP(=O)(O)OP(=O)(O)O)[C@@H](O)[C@H]1O`, “inactive”.
As for `CN1CCc2cccc3c2C1Cc1ccc(O)c(O)c1-3` (stereo unspecified), the Potency entry was “inactive”.
For the compound `Nc1ncnc2c1ncn2[C@@H]1O[C@H](COP(=O)(O)OP(=O)(O)OP(=O)(O)OP(=O)(O)OC[C@@H]2O[C@H](n3cnc4c(N)ncnc43)[C@@H](O)[C@H]2O)[C@@H](O)[C@H]1O`, the Potency result is “inactive”.
On the same count and under the same terms, the same measure for `O=C(c1cc(O)c(O)c([N+](=O)[O-])c1)c1ccccc1F`: “inactive”.
As to `c1cnc2c(c1)ccc1cccnc12`, the Potency result was “inactive”.
With `O=C1NC(=O)/C(=C/c2ccc(-c3ccc(F)cc3O)o2)S1`, the Potency entry is “inactive”.
In the case of `Nc1nc(Nc2ccccc2)nc2c1ncn2[C@@H]1O[C@H](CO)[C@@H](O)[C@H]1O`, the Potency entry is “inactive”.
On the same count and under the same terms, under `NCC1OC(O[C@H]2[C@H](O)[C@@H](OC3C(O)C(N)CC(N)C3OC3OC(CO)C(O)C(O)C3N)O[C@@H]2CO)C(N)C(O)C1O` (stereo partly specified) stands “inactive”; under `C#C[C@]1(O)CC[C@H]2[C@@H]3CCC4=Cc5oncc5CC4(C)[C@H]3CCC21C` (stereo partly specified), “inactive”; under `Nc1nc(SCc2ccc([N+](=O)[O-])cc2)c2ncn([C@@H]3O[C@H](CO)[C@@H](O)[C@H]3O)c2n1`, “inactive”.
As for `CN1C2CC(OC(=O)[C@H](CO)c3ccccc3)CC1C1OC12` (stereo partly specified), the Potency result was “inactive”.
In the case of `CCCCCCCCCCCCCCCCCC(=O)OC(CC(=O)O)C[N+](C)(C)C` (stereo unspecified), the Potency entry is “inactive”.
The same measure, in the same setting: under `CCCCCCCCCCCCCCCC(=O)NCC(COP(=O)([O-])OCC[N+](C)(C)C)OCC` (stereo unspecified) stands “inactive”.

A further experiment has as its target DNA polymerase III PolC-type (Bacillus subtilis (strain 168)) (UniProt P13267). The experiment is described as follows: qHTS Validation Assay for the Inhibitors of DNA Replication in Gram-Positive Bacteria (AID 485295).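 Also: reconstituted holoenzyme with PolC plus beta clamp SSB and primase; PicoGreen fluorescence of double-stranded DNA made on primed circular M13 template.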 The following applies: Gram-positive bacterial DNA replication assay; series mostly up to 57.1 µM. Summed up: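 Primed replication of single-stranded M13Gori by a four-protein B. subtilis holoenzyme is measured at room temperature. Double-stranded product is quantified by PicoGreen fluorescence after an EDTA stop; inhibition is scaled between DMSO and EDTA controls.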
Consider `CNc1ncnc2c1ncn2[C@@H]1O[C@H](CO)[C@@H](O)[C@H]1O`, for which the Potency result was “inactive”.
As to `CCNC(=O)[C@H]1O[C@@H](n2cnc3c(N)nc(NCCc4ccc(CCC(=O)O)cc4)nc32)[C@H](O)[C@@H]1O`, the Potency entry was “inactive”.
On the same count and under the same terms, under `CSc1nc(N)c2ncn([C@@H]3O[C@H](COP(=O)(O)OP(=O)(O)OP(=O)(O)O)[C@@H](O)[C@H]3O)c2n1` stands “inactive”.
Still for that read-out and setting: the same measure for `Clc1ccc(N2CCN(Cc3cc4ccccn4n3)CC2)cc1`: “inactive”; for `C=CC(=O)c1ccc(CCCCCC)cc1`: “inactive”; for `OC[C@H]1O[C@@H](n2cnc3c(Nc4ccccc4)ncnc32)[C@H](O)[C@@H]1O`: “inactive”.
On the same count and under the same terms, the same measure for `NC(=S)c1ccc[n+]([C@@H]2O[C@@H](COP(=O)([O-])OP(=O)(O)OC[C@H]3O[C@@H](n4cnc5c(N)ncnc54)[C@H](OP(=O)(O)O)[C@@H]3O)C(O)C2O)c1` (stereo partly specified): “inactive”; for `COc1ccc2c(c1)CCC1C2CC[C@@]2(C)C1CC[C@@H]2NCCCCCCN1C(=O)CCC1=O` (stereo partly specified): “inactive”; for `Cc1nc2sccn2c(=O)c1CCN1CCC(=C(c2ccccc2)c2ccc(F)cc2)CC1`: “inactive”.
Consider `CSc1ccccc1N1CCN(CCCCCC(=O)NC2CCCc3ccccc32)CC1` (stereo unspecified), for which the Potency result was “inactive”.
As for `NC[C@H]1O[C@@H](n2cnc3c(N)ncnc32)[C@H](O)[C@@H]1O`, the Potency result is “inactive”.
The same measure, in the same setting: under `CCc1c(C(=O)NCCc2ccc(N3CCCCC3)cc2)[nH]c2ccc(Cl)cc12` stands “inactive”; under `N#C/C(=C\c1ccc(-c2cc(Cl)ccc2Cl)o1)C(=O)Nc1cccc2ncccc12`, “inactive”.
The same measure, in the same setting: the same measure for `CO/S(=N\S(=O)(=O)c1ccc(Cl)cc1)c1ccc([N+](=O)[O-])cc1` (stereo unspecified): “inactive”.
For the compound `OCC1O[C@H]([S-])[C@H](O)[C@@H](O)[C@@H]1O.[Au+]` (stereo partly specified), the Potency result was “inactive”.
For the compound `CO/N=C(\C(=O)N[C@@H]1C(=O)N2C(C(=O)O)=C(COC(C)=O)CS[C@H]12)c1csc(N)n1`, the Potency result is “inactive”.
Still for that read-out and setting: under `CCC1C(=O)OCC1Cc1cncn1C` (stereo unspecified) stands “inactive”; under `CCCCC#Cc1nc(NC)c2ncn([C@@H]3O[C@H](CO)[C@@H](O)[C@H]3O)c2n1`, “inactive”.
Turning to `COc1ccc(NC(=O)/C=C/c2ccc(Cl)cc2)cc1`, the Potency entry is “inactive”.
For the compound `NC(=S)NCCC[C@H](N)C(=O)O`, the Potency entry was “inactive”.
Still for that read-out and setting: the same measure for `Ic1ccc(N2CCN(Cc3c[nH]c4ncccc34)CC2)cc1`: “inactive”; for `COc1cc(SC)ccc1C(=O)N1CCC(Cc2ccccc2)CC1`: “inactive”; for `CNC(=O)[C@H]1O[C@@H](n2cnc3c(NCc4cccc(I)c4)ncnc32)[C@H](O)[C@@H]1O`: “inactive”.
Regarding `O=C1/C(=C/c2ccsc2)CC/C1=C\c1cccs1`, the Potency entry is “inactive”.
For `O=C1NC(=O)/C(=C/c2ccc3nccnc3c2)S1`, the Potency result is “inactive”.
On to `Nc1ncnc2c1ncn2[C@@H]1O[C@H](COP(=O)(O)CP(=O)(O)OP(=O)(O)O)[C@@H](O)[C@H]1O`, for which the Potency result was “inactive”.
Same read-out and setting: under `CN1CCc2cccc3c2C1Cc1ccc(O)c(O)c1-3` (stereo unspecified) stands “inactive”; under `Nc1ncnc2c1ncn2[C@@H]1O[C@H](COP(=O)(O)OP(=O)(O)OP(=O)(O)OP(=O)(O)OC[C@@H]2O[C@H](n3cnc4c(N)ncnc43)[C@@H](O)[C@H]2O)[C@@H](O)[C@H]1O`, “inactive”.
For `O=C(c1cc(O)c(O)c([N+](=O)[O-])c1)c1ccccc1F`, the Potency result was “inactive”.
Consider `c1cnc2c(c1)ccc1cccnc12`, for which the Potency entry is “inactive”.
For `O=C1NC(=O)/C(=C/c2ccc(-c3ccc(F)cc3O)o2)S1`, the Potency entry is “inactive”.
Same read-out and setting: under `Nc1nc(Nc2ccccc2)nc2c1ncn2[C@@H]1O[C@H](CO)[C@@H](O)[C@H]1O` stands “inactive”; under `NCC1OC(O[C@H]2[C@H](O)[C@@H](OC3C(O)C(N)CC(N)C3OC3OC(CO)C(O)C(O)C3N)O[C@@H]2CO)C(N)C(O)C1O` (stereo partly specified), “inactive”.
Still for that read-out and setting: under `C#C[C@]1(O)CC[C@H]2[C@@H]3CCC4=Cc5oncc5CC4(C)[C@H]3CCC21C` (stereo partly specified) stands “inactive”; under `Nc1nc(SCc2ccc([N+](=O)[O-])cc2)c2ncn([C@@H]3O[C@H](CO)[C@@H](O)[C@H]3O)c2n1`, “inactive”.
Regarding `CN1C2CC(OC(=O)[C@H](CO)c3ccccc3)CC1C1OC12` (stereo partly specified), the Potency result is “inactive”.
On the same count and under the same terms, under `CCCCCCCCCCCCCCCCCC(=O)OC(CC(=O)O)C[N+](C)(C)C` (stereo unspecified) stands “inactive”; under `CCCCCCCCCCCCCCCC(=O)NCC(COP(=O)([O-])OCC[N+](C)(C)C)OCC` (stereo unspecified), “inactive”.

The values are drawn from PubChem BioAssay (NCATS).
